From the supplement of paper PMC10849652
The full data set covers some 7,900 targets. This sample favours those with a hit. About 0.6% of all pairs of compound and target were hits.

The targets below were run with c1cn2cc(-c3ccc4cn[nH]c4c3)nc(Nc3ccc(N4CCOCC4)cc3)c2n1 [entospletinib] (assay: log2 fold change, soluble protein after heating vs DMSO (PISA); higher = thermal stabilisation; K562 cells, 10 uM, 30 min; active = over 0.2 and 3.5 SD of the protein, either way, in both replicates (recomputed)).
Summary of the method: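 Thermal stability values are relative to control samples and come from duplicates. They are expressed as log2 fold changes. For measurement, K562 cells (2×10^6 cells/mL) received 10 μM compound for 30 min, and aliquots were heated for 3 min over 48°C-58°C, pooled, and extracted at 4°C in PBS with 0.5% NP-40. Soluble protein, the supernatant after 21,000xg for 90 min, was quantified by TMTpro 16plex LC-MS/MS with equalised channel sums.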

Sequence of UniProt Q16656 (Q16656 whole entry, looked up): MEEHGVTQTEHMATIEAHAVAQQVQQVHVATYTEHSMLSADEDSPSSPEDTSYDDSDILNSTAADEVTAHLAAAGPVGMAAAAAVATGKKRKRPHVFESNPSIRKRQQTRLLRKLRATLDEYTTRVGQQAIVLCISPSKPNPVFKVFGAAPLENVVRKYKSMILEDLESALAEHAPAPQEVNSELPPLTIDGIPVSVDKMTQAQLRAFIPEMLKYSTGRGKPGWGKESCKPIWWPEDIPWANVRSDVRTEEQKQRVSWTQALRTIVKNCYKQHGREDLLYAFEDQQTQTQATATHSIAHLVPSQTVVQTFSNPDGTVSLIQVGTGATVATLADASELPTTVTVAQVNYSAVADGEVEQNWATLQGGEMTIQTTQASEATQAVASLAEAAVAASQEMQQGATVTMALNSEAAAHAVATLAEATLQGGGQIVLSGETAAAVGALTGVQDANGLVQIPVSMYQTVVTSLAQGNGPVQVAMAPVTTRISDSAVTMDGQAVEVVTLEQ
Sequence of UniProt Q96I59 (Q96I59 whole entry, looked up): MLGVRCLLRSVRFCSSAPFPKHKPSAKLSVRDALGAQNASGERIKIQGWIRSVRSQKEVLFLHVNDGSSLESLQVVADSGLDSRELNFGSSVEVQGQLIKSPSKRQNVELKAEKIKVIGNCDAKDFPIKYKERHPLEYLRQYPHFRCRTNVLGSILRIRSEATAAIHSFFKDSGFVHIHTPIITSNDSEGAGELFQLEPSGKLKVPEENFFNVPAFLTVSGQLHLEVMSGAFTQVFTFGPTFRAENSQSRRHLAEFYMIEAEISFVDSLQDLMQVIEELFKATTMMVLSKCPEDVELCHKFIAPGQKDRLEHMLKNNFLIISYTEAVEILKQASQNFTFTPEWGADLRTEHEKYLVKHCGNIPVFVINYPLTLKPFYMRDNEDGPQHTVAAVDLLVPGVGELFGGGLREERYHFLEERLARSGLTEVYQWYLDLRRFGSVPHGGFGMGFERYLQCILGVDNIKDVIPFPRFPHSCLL
Sequence of UniProt O14524 (O14524 whole entry, looked up): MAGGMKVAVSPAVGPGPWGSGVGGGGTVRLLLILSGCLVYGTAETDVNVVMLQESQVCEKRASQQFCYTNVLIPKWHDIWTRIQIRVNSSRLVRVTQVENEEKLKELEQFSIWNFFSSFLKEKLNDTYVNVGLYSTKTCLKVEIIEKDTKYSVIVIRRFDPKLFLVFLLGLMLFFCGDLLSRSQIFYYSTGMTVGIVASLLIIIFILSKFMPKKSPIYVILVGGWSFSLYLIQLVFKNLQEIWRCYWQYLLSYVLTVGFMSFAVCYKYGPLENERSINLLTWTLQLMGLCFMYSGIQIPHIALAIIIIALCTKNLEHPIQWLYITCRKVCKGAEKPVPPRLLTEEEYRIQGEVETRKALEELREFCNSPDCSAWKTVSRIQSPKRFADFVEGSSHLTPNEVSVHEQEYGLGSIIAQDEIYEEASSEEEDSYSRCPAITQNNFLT
Sequence of UniProt Q9UBD5 (Q9UBD5 whole entry, looked up): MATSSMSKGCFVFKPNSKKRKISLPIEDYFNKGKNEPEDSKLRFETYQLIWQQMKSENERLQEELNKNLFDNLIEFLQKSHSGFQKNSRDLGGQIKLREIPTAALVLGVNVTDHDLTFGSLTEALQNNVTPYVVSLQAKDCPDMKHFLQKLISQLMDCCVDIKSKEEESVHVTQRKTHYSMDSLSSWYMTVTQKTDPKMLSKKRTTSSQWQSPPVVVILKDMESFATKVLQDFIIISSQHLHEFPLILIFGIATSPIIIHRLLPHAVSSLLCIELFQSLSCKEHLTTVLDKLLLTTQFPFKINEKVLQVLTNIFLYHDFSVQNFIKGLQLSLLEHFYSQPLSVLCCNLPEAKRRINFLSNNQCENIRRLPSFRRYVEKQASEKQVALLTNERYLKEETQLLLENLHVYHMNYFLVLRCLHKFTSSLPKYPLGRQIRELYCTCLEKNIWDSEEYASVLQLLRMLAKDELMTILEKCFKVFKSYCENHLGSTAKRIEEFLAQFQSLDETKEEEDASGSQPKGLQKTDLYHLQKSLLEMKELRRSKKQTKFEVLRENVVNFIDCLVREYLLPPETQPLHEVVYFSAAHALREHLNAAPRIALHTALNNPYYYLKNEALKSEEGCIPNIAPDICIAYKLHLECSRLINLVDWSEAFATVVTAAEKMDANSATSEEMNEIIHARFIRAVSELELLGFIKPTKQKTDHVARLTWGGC
Sequence of UniProt P84157 (P84157 whole entry, looked up): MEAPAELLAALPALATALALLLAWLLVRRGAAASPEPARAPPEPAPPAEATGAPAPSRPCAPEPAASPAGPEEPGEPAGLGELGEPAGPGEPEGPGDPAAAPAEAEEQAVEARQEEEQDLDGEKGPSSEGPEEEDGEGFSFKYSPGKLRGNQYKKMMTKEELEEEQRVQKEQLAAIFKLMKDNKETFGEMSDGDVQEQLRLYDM
Sequence of UniProt Q969V5 (Q969V5 whole entry, looked up): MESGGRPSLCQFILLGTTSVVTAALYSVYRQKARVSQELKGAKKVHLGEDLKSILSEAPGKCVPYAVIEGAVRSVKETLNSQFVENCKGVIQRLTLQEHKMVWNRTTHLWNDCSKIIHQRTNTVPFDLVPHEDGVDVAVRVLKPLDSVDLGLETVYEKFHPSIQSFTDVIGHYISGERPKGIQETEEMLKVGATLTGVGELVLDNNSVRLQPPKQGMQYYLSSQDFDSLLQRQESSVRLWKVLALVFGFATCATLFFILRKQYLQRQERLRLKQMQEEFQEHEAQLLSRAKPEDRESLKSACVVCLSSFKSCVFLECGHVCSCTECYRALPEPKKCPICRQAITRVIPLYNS
Sequence of UniProt Q9H3P2 (Q9H3P2 whole entry, looked up): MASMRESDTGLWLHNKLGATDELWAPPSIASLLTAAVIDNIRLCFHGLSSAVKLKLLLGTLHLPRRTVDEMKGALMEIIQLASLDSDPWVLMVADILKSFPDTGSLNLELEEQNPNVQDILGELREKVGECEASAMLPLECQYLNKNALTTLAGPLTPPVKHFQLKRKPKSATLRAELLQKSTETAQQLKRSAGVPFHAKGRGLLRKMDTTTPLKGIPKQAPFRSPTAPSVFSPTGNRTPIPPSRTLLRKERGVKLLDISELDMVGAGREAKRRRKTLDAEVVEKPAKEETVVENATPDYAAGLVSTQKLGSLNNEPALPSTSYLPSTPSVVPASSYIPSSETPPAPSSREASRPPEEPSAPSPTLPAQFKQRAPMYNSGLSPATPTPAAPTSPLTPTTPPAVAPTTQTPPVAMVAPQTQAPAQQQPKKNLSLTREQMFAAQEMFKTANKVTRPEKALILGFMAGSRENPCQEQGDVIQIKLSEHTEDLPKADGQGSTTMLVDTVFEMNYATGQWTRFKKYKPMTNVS
Sequence of UniProt Q8WX92 (Q8WX92 whole entry, looked up): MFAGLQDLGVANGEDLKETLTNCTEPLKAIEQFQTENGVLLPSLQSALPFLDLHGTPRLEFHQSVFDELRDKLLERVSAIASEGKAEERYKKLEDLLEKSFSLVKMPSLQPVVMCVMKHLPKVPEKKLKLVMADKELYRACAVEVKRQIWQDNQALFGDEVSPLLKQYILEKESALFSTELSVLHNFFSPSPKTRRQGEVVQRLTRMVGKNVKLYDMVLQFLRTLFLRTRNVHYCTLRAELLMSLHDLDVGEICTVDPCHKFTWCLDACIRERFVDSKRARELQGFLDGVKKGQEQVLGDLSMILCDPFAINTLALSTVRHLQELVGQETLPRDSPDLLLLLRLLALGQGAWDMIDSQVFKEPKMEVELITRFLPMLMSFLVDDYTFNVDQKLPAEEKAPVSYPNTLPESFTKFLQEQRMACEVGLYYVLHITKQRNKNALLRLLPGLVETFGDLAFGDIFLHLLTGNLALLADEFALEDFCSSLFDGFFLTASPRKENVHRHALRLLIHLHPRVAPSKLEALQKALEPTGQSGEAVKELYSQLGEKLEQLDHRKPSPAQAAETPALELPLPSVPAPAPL
Sequence of UniProt Q9Y5B8 (Q9Y5B8 whole entry, looked up): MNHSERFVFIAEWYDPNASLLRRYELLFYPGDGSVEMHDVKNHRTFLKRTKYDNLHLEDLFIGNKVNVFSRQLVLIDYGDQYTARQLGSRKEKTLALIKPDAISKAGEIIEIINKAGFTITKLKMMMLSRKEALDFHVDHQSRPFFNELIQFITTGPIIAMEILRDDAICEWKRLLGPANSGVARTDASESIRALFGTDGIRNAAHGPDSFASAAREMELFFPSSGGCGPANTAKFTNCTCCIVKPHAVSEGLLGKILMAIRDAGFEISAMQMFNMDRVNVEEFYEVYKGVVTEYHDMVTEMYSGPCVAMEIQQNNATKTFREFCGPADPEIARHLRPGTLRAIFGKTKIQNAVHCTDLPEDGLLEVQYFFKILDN
Sequence of UniProt P49116 (P49116 whole entry, looked up): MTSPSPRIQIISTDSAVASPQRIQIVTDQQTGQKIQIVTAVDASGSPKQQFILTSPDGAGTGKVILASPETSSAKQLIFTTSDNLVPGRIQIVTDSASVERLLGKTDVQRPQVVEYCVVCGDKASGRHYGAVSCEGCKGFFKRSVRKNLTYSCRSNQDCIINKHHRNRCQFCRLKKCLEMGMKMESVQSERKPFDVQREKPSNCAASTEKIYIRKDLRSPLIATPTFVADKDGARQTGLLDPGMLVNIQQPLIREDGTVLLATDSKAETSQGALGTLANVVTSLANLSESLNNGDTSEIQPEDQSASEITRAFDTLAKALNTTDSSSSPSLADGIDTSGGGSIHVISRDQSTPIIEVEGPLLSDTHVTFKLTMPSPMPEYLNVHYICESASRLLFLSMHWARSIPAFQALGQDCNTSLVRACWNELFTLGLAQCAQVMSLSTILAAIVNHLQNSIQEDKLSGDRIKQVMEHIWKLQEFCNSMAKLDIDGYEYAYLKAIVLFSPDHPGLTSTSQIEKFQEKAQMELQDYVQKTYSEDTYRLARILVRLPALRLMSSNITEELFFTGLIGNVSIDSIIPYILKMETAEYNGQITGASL

log2 fold change, inactive:
OGFR (UniProt Q9NZT2) -0.008
ORC3 isoform 2 (UniProt Q9UBD5) 0.114
NSDHL (UniProt Q15738) -0.05
NELFA (UniProt Q9H3P2) -0.005
OVCA2 (UniProt Q8WZ82) -0.031
MKNK1 (UniProt Q9BUB5) 0.01
NCKAP1 isoform 2 (UniProt Q9Y2A7) -0.041
MRPS15 (UniProt P82914) 0.044
NECTIN2 (UniProt Q92692) -0.016
NPC1L1 (UniProt Q9UHC9) -0.007
NEU1 (UniProt Q99519) -0.025
NDUFS7 (UniProt O75251) 0.006
NRF1 isoform 4 (UniProt Q16656) -0.041
MT-ATP6 (UniProt P00846) 0.029
NFATC2 (UniProt Q13469) -0.012
NUMB (UniProt P49757) -0.008
MRPL47 (UniProt Q9HD33) -0.116
NARS2 (UniProt Q96I59) -0.01
NAT14 (UniProt Q8WUY8) 0.007
MUL1 (UniProt Q969V5) -0.005
MYH10 isoform 3 (UniProt P35580) -0.073
NEMP1 (UniProt O14524) -0.121
NELFB isoform 2 (UniProt Q8WX92) -0.039
NAP1L1 (UniProt P55209) 0.028
MRPS31 (UniProt Q92665) 0.065
MYLK (UniProt Q15746) -0.041
OGFOD2 (UniProt Q6N063) -0.003
MXRA7 (UniProt P84157) -0.008
MRPS16 (UniProt Q9Y3D3) 0.051
OPHN1 (UniProt O60890) -0.014
NR2C2 isoform 2 (UniProt P49116) 0.019
NME7 (UniProt Q9Y5B8) -0.022
NFYC (UniProt Q13952) 0.033
MND1 (UniProt Q9BWT6) 0.047
